Hit rate of the full screen: of about 190,000 compounds, about 400 (0.21%) were called active. Not shown: some 2% with an inconclusive outcome.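 Rule for the calls: active = percent activity GTP binding at least 20 points away from the 100% baseline, either down as inhibitor or up as activator; inconclusive = compound flagged as likely green fluorescent from well-wide comparison; inactive = the rest.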 This excerpt belongs to a sample that is enriched for actives.
The molecules below were run against Cell division control protein 42 homolog (Homo sapiens) (UniProt P60953) (assay: modulators of GTP binding to wildtype Cdc42, primary screen, biochemical, multiplex bead flow cytometry, Bodipy-GTP (AID 761;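 note: median bead fluorescence of bound Bodipy-FL-GTP at 100 nM; 0% = excess unlabeled GTP control and 100% = no compound control; below 100% means less GTP binding so inhibitor and above means activator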)). Conditions: GST-Cdc42 beads, at 10 µM, actives lie on both sides.
Cell division control protein 42 homolog (Homo sapiens), sequence (P60953 whole entry, looked up): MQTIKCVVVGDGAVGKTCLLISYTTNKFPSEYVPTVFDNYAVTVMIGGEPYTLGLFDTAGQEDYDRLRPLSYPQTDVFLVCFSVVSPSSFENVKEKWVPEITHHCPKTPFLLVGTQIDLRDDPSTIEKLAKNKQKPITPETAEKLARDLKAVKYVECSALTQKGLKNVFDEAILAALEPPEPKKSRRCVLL

Percent activity (GTP binding), active:
Nc1[nH]c(=S)nc2nc(-c3ccccc3)c(-c3ccccc3)nc12 78%
C=CCN(CC=C)S(=O)(=O)c1ccc(C(=O)Nc2nc3c(s2)CCc2ccccc2-3)cc1 138% [activator]

Percent activity (GTP binding), inactive:
CN(CC(=O)Nc1ccccc1[N+](=O)[O-])Cc1ccc(Br)cc1 98%
COc1cc(OC)c(C(=O)OCC(=O)N2CC(=O)Nc3ccccc32)cc1OC 103%
CCn1c(COc2c(C)cccc2C)nnc1SCc1nc2ccccc2c(=O)[nH]1 94%
Cc1cc(NC(=O)CN2C(=O)NC(C)(CCc3ccccc3)C2=O)no1 (stereo unspecified) 96%
Cc1cccc(C(=O)OC(C)CN2CCN(C)CC2)c1 (stereo unspecified) 101%
O=C(/C=C\c1cn(-c2ccccc2)nc1-c1cccs1)N1CCOCC1 100%
CCOc1cc2[nH]c(=O)n(Cc3ccc(C(=O)NCCCN4CCCC4=O)cc3)c(=O)c2cc1OCC 98%
COc1ccccc1CN(C)c1nnnn1-c1ccccc1 102%
CCC(c1nnnn1C1CCCC1)N(Cc1cccs1)Cc1cc2cccc(C)c2[nH]c1=O (stereo unspecified) 103%
NS(=O)(=O)c1ccc(CCNC(=O)c2ccc(Cl)cc2[N+](=O)[O-])cc1 92%
O=C(NCC1CCN(Cc2ccccc2Cl)CC1)Nc1cccc(Cl)c1 106%
COCCN(Cc1nc(-c2ccc(C(F)(F)F)cc2)no1)C(C)C 94%
Cc1cc(NC(=O)CSc2nccn2-c2ccc([N+](=O)[O-])cc2)no1 96%
Cc1ccc(CN2CCN(Cc3ccc4ncccc4c3)CC2CCO)cc1 (stereo unspecified) 94%
CCOC(=O)C(NC(C)=O)C(=O)Nc1ccc(OC)cc1 (stereo unspecified) 93%
O=C(/C=C/c1ccc(Cl)cc1)Nc1ccc(S(=O)(=O)Nc2ncccn2)cc1 98%
CCn1c(-c2cccnc2Cl)nc2cc(C)c(C)cc21 99%
CC(=O)Nc1ccccc1NC(=O)c1cc(C)cc(C)c1 98%
OCCC1CN(Cc2cccn2-c2nccs2)CCN1CCc1ccccc1 (stereo unspecified) 95%
CC(=O)N1CCc2cc(Br)cc(S(=O)(=O)CCC(=O)Nc3c(C)n(C)n(-c4ccccc4)c3=O)c21 100%
Cc1ccc(NC(=S)NC(=O)c2ccc(-c3ccccc3)cc2)c(C)c1 99%
COC(=O)C1=CN(Cc2ccc(OC)c(OC)c2)C=C(C(=O)OC)C1c1cccs1 99%
Cc1nc2nc[nH]n2c(=O)c1C/C=C/c1ccccc1 89%
CC(=O)Nc1ccc(S(=O)(=O)Nc2ccc(-c3ccc4nnc(C)n4n3)cc2)cc1 89%

Source: PubChem BioAssay AID761 (NMMLSC, 2007)
